Source: publication PMC5540273 (PLoS ONE, 2017)
Like-named read-outs stand apart in the source and are kept apart here.

Key:
[1] = tested on: AAK1; details: n = 1
[2] = tested on: ABL1-nonphosphorylated; details: concentration: 1 μM, replicates: in singlicate; n = 1
[3] = tested on: ABL1-phosphorylated; details: concentration: 1 μM, replicates: in singlicate; n = 1
[4] = tested on: ABL2; details: concentration: 1 μM, replicates: in singlicate; n = 1
[5] = tested on: ACVR1B; details: concentration: 1 μM, replicates: in singlicate; n = 1
[6] = tested on: ACVR1; details: concentration: 1 μM, replicates: in singlicate; n = 1
[7] = tested on: ACVR2A; details: concentration: 1 μM, replicates: in singlicate; n = 1
[8] = tested on: ACVR2B; details: concentration: 1 μM, replicates: in singlicate; n = 1
[9] = tested on: ACVRL1; details: concentration: 1 μM, replicates: in singlicate; n = 1
[10] = tested on: T1, ADCK3; details: concentration: 1 μM, replicates: in singlicate; n = 1
T1 construct: gene CABC1

[11] = concentration: 1 μM, replicates: in singlicate
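Also: KINOMEscan kinase panel screen.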

Row | Compound | %Inh [1, 11] | %Inh [2] | %Inh [3] | %Inh [4] | %Inh [5] | %Inh [6] | %Inh [7] | %Inh [8] | %Inh [9] | %Inh [10] | %Inh ([1]; 1 µM)
1 | CCn1c(-c2nonc2N)nc2c(-c3ccccc3)ncc(OCCCN)c21.O=C(O)C(F)(F)F.O=C(O)C(F)(F)F [GSK260205] | 14% | 0% | 9% | 16% | 61% | 38% | 0% | 0% | 0% | 46% | 
2 | Fc1cc(Cl)ccc1Nc1ccnc2cc(-c3ccc(CN4CCSCC4)o3)ccc12 [GW560106] | 4% | 95.9% | 98.7% | 89% | 21% | 84% | 14% | 91% | 49% | 3% | 
3 | CC(C)(C)c1ccc(C(=O)Nc2cn3cc(-n4ccnc4)ccc3n2)cc1 | 12% | 44% | 21% | 22% | 7% | 0% | 10% | 8% | 0% | 2% | 
4 | CN(C)CCOc1ccc(-c2cc(-c3ccc(Cl)c(O)c3)c(-c3ccncc3)[nH]2)cc1.Cl.Cl [SB-684387] | 0% | 50% | 59% | 34% | 90.5% | 31% | 0% | 51% | 0% | 33% | 
5 | COc1ccc(C2=C(Nc3cccc(O)c3)C(=O)NC2=O)cc1 [SB-390766] | 20% | 0% | 0% | 13% | 0% | 0% | 0% | 0% | 0% | 0% | 
6 | CN(c1ccc2c(c1)nc(NCc1ccccc1)n2C)c1ccnc(Nc2ccc(CS(C)(=O)=O)cc2)n1.Cl [GW811603] | 16% | 98.9% | 66% | 54% | 0% | 0% | 0% | 0% | 0% | 0% | 
7 | COc1cccc(CC(=O)N2CCc3cc(-c4cn(C)c5ncnc(N)c45)ccc32)c1 [GSK2608899] | 18% | 57% | 4% | 30% | 14% | 0% | 0% | 61% | 19% | 2% | 
8 | CN(C)c1ncnc2nc[nH]c12 [SKF-31736] | 30% | 38% | 27% | 0% | 0% | 1% | 0% | 0% | 0% | 0% | 
9 | COc1cc(Nc2nccc(N3CCC(NS(=O)(=O)c4ccc(NC(C)=O)cc4)CC3)n2)cc(OC)c1OC [GSK1379825] | 68% | 0% | 2% | 38% | 34% | 66% | 47% | 59% | 0% | 80% | 
10 | Cl.Cl.NC(CNC(=O)c1cc(Br)c(-c2ccnc3[nH]ccc23)s1)c1ccccc1 (centres unmarked) [GSK1322949] | 82% | 21% | 10% | 25% | 0% | 38% | 0% | 10% | 0% | 40% | 
11 | Cc1cc(-c2ccnc(Nc3cccc(C#N)c3)n2)cc(C)c1O [GSK1440913] | 79% | 25% | 1% | 37% | 0% | 96.5% | 8% | 88% | 17% | 35% | 
12 | CN1CCN(Cc2ccc(NC(=O)Nc3ccc(N(C)c4ccnc(Nc5ccc(CS(C)(=O)=O)cc5)n4)cc3)cc2)CC1.Cl [GW827654] | 62% | 100% | 94.2% | 81% | 0% | 58% | 0% | 38% | 57% | 0% | 
13 | O=C(O)C(F)(F)F.O=c1[nH]ccc2nc(N[C@@H]3CCNC3)nc(Nc3cc(Cl)cc(Cl)c3)c12 [GSK2188764] |  | 9% | 11% | 0% | 0% | 0% | 0% | 0% | 0% | 25% | 89%
14 | O=C(Nc1n[nH]c2nc(-c3ccccc3O)ccc12)C1CC1 [SB-711880] | 17% | 68% | 44% | 55% | 0% | 0% | 0% | 0% | 0% | 3% | 
15 | COc1ccc(C)c(Nc2ccnc(Nc3ccc(-c4cnc[nH]4)cc3)n2)c1.Cl [GW784041] | 29% | 95.4% | 97.1% | 92.8% | 74% | 99% | 93.5% | 93.3% | 91.7% | 40% | 
16 | CC(C)c1nc(-c2cccc(NS(=O)(=O)c3c(F)cccc3F)c2)c(-c2ccnc(Nc3ccc(N4CCOCC4)nc3)n2)s1.Cl [GSK1723980] | 7% | 99.7% | 95.6% | 99.4% | 89% | 95.9% | 0% | 81% | 83% | 100% | 
17 | CCn1cnc2c(NCc3ccccc3)ncnc21 [SKF-96418] | 0% | 21% | 9% | 0% | 0% | 0% | 0% | 0% | 0% | 0% | 
